In the library only some 3.1% were active in any assay of this set; here they are far more common.
Tb PFK inh = qHTS Assay to Find Inhibitors of T. brucei phosphofructokinase | Potency, µM (top dose mostly 57.5 µM), for the others: at the highest dose activity, negative = inhibition, actives largely listed as inhibitors | T. brucei PFK, ADP-Glo luminescence | ATP-dependent 6-phosphofructokinase (Trypanosoma brucei brucei), O15648 | AID 485367, 2010 | hit rate 0.17% among 330,000;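 note: 0% = uninhibited 1x PFK enzyme wells and -100% = no-enzyme wells; nearly all actives have a fitted effect of over 60% in size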
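1.25 nM PFK with 0.5 mM F6P and 0.1 mM ATP in 0.1 M TEA pH 8.0, 5 mM MgCl2, incubated 45 min at room temperature; ADP measured by ADP-Glo luminescence; compounds titrated up to 57 uM.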
Pin1 inhibitor = qHTS Assay to Find Inhibitors of Pin1. Peptidyl-prolyl cis-trans isomerase NIMA-interacting 1 (Homo sapiens), Q13526. Pin1 FP peptide displacement, HiFluor488, 10 min. Potency, µM (doses to about 115 µM), without a hit: at the top dose activity, negative = inhibition, actives largely listed as inhibitors. hit rate 0.009% among 390,000; active = well fitted inhibition curve with a large enough effect in the polarisation, with a control signal flat, not every such curve was filed as active; inconclusive = small, poorly fitted or top-dose-only effect, or effect the other way, or a change in a side signal; inactive = no such curve, though single readings can be large or run the other way; the % refers to the polarisation; note: % is set by controls: 0 for no effect and ±100 for the full control effect
Target sequence (Q13526 whole entry, looked up): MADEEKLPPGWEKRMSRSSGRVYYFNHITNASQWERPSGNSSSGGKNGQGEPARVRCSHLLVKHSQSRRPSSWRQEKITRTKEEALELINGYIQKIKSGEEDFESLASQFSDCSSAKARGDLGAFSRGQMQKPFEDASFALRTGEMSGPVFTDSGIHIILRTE
TDP1 inh = qHTS Assay for Inhibitors of Tyrosyl-DNA Phosphodiesterase (TDP1); Potency, µM (titrated, usually from 130 µM), for the others: at the highest dose activity change, negative = inhibition, most hits filed as inhibitors; hit rate 0.28% among 350,000; recombinant TDP1, AlphaScreen DNA substrate cleavage; Tyrosyl-DNA phosphodiesterase 1 (Homo sapiens), Q9NUW8; note: % is set by controls: 0 for no effect and ±100 for the full control effect; nearly all actives have a fitted effect of over 40% in size
Target sequence (Q9NUW8 whole entry, looked up): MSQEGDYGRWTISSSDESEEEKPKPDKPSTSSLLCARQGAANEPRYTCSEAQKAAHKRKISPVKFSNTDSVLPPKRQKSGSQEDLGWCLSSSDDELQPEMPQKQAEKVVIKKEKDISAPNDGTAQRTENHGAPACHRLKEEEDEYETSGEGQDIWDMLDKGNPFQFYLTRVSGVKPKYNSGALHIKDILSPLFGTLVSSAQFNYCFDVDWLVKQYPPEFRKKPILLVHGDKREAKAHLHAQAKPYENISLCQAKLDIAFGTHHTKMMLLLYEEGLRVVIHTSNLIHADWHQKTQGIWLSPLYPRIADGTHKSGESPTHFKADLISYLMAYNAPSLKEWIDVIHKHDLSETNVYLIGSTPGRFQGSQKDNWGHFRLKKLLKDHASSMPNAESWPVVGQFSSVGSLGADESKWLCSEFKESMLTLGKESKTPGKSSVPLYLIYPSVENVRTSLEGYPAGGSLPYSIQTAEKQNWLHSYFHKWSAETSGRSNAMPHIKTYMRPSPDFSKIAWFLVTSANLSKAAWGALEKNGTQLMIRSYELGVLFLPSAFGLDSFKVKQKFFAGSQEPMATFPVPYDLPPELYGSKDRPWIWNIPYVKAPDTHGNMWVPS
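E. coli-derived human Tdp1, 1 nM final. Cpd preinc 15 min RT; substrate 15 nM final, 5 min RT; AS bead mix 10 ug/ml final, 10 min RT. Signal loss = tyrosine-FITC cleavage. No-enzyme wells = max signal.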
VDR inh = Inhibitors of the vitamin D receptor (VDR): qHTS. hit rate 0.93% among 400,000. VDR-SRC2-3 peptide fluorescence polarization, 2 h. Potency, µM, without a hit: max response, negative = inhibition, most hits filed as inhibitors. Vitamin D3 receptor (Homo sapiens), P11473; note: % is set by controls: 0 for no effect and ±100 for the full control effect
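Measured by FP: displacement of SRC2-3 coactivator peptide from VDR by library compounds, following a two-hour ambient incubation.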
PLK1 PBD inh = qHTS for Inhibitors of PLK1-PDB (polo-like kinase 1 - polo-box domain): Primary Screen. Serine/threonine-protein kinase PLK1 (Homo sapiens), P53350. Plk1 PBD binding of FITC phosphopeptide, fluorescence polarization. Potency, µM, for inactives: max response, negative = inhibition, hits mostly inhibitors. hit rate 2.8% among 360,000; note: series mostly up to about 57 µM; % is set by controls: 0 for no effect and ±100 for the full control effect; nearly all actives have a fitted effect of over 65% in size
S-ASM inh = Inhibitors of Secretory Acid Sphingomyelinase (S-ASM): qHTS; AID 504937, 2011; Potency, µM (top dose mostly 57.5 µM), without a hit: at the highest dose activity change, negative = inhibition, most hits filed as inhibitors; placental ASM, HMU-PC fluorogenic substrate, 60 min; hit rate 0.006% among 340,000; Sphingomyelin phosphodiesterase (Homo sapiens), P17405
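HMU-PC0 cleavage (9 uM final) by human placental ASM, 60 min at 37 °C following 10 min compound exposure at RT; stopped at pH 10, fluorescence Ex 386/Em 447 nm.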
TbPYK inh = qHTS of Trypanosoma Brucei Inhibitors: Confirmatory Assay for Cherry-picked Compounds. shares compounds with PLK1 PBD inh. recombinant TbPYK, Kinase-Glo ATP luminescence. Potency, µM (doses to about 76.9 µM), inactives show at the top dose activity change, negative = inhibition, most hits filed as inhibitors. hit rate 67% among 890. AID 720569, 2013; note: % is set by controls: 0 for no effect and ±100 for the full control effect; nearly all actives have a fitted effect of over 70% in size
TbPYK ADP-Glo = qHTS of Trypanosoma Brucei Inhibitors: Orthogonal Assay for Cherry-picked Compounds. Potency, µM (highest dose often 76.9 µM), inactives show top-dose activity change, negative = inhibition, usual class: inhibitors. shares compounds with PLK1 PBD inh. hit rate 62% among 890. recombinant TbPYK, ADP-Glo luminescence, 60 min; note: % is set by controls: 0 for no effect and ±100 for the full control effect; nearly all actives have a fitted effect of over 75% in size
* = called active by the depositor; ? = inconclusive; / = not tested or not shown; [ ] = remark or other dose. Unless noted, calls come from the whole dose curve; as a rule, active = well fitted curve in the direction sought with a large enough effect; inconclusive = small, poorly fitted or top-dose-only effect, or another doubt; inactive = no such curve, though single readings can be large; an effect the other way counts as inactive or inconclusive. Potency is the fitted concentration of half-maximal effect.

SMILES | Tb PFK inh | Pin1 inhibitor | TDP1 inh | VDR inh | PLK1 PBD inh | S-ASM inh | TbPYK inh | TbPYK ADP-Glo
O=C1c2cccc3cccc(c23)C(=O)C1(O)O | / | ? | / | ? | ? | -4.6% | 6.31µM* | 5.01µM*
CSCC[C@H](NC(=O)[C@H](Cc1ccccc1)NC(=O)[C@H](Cc1cnc[nH]1)NC(=O)CNC(=O)[C@@H](NC(=O)[C@H](C)NC(=O)[C@H](Cc1c[nH]c2ccccc12)NC(=O)[C@H](CC(C)C)NC(=O)[C@H](CC(N)=O)NC(=O)CN)[C@@H](C)O)C(N)=O | / | / | 27.9% | -7.3% | / | / | / | /
O=C(c1cccc(S(=O)(=O)N2CCc3ccccc3C2)c1)N1CCN(c2ccc(O)cc2)CC1 | -12.9% | -0.1% | -0.6% | -1.7% | -3.1% | -6.3% | 5.01µM* | 14.1µM*
CCOc1ccccc1NS(=O)(=O)c1c(-c2ccc(C)cc2)csc1C(=O)OC | / | 16.0% | 4.5% | 15.4% | / | / | / | /
COc1ccc(CNC(=O)CCCn2c(=O)c3cccn3c3ccc(F)cc32)cc1OC | / | 3.9% | / | 6.9% | / | / | / | /
O=C(COC(=O)CNC(=O)C1CCCCC1)NC1CC1 | / | -0.6% | -0.3% | 5.1% | / | / | / | /
O=C(O)c1cccc(S(=O)(=O)N2CCc3ccccc3C2)c1 | 0.5% | -0.1% | 3.5% | -8.9% | -8.2% | -1.5% | / | /
O=C(c1cc(F)cc(F)c1)N1CCC(c2nc(-c3ccc(S(=O)(=O)N4CCCC4)cc3)no2)CC1 | / | -5.8% | -4.7% | -1.8% | / | / | / | /
CN(C(=O)CN1C(=O)S/C(=C\c2ccc(F)cc2)C1=O)C1CCS(=O)(=O)C1 (stereo not drawn) | 0.6% | -2.0% | 2.0% | -5.3% | -15.0% | 1.7% | / | /
Cc1ccnc(NC(=S)N2CCN(c3cccc(C(F)(F)F)c3)CC2)c1 | -9.3% | -2.1% | -1.2% | -18.5% | -7.1% | 2.4% | 2.24µM* | 2.82µM*
COc1ccc(OC)c(C2CC(=O)N3CN(c4cccc(Cl)c4C)CSC3=C2C#N)c1 (stereo not drawn) | -13.1% | 4.2% | 5.2% | 31.6µM* | ? | 3.1% | 15.8µM* | 7.94µM*
COc1ccccc1N1CSC2=C(C#N)C(c3ccc(SC)cc3)CC(=O)N2C1 (stereo not drawn) | -14.2% | / | 6.1% | 22.4µM* | 18.9µM* | -4.2% | 2.51µM* | 2.24µM*
CCCCCCC(=O)N(O)C1CC(=O)N(c2ccc(F)cc2)C1=O (stereo not drawn) | -8.9% | -0.8% | 9.6% | 39.8µM* | 26.7µM* | -6.6% | ? | ?
CN(C)C(=S)N=Nc1[nH]c2ccccc2c1O | 8.2% | -3.4% | 5.5% | -0.4% | 16.8µM* | 3.4% | 5.62µM* | 6.31µM*
Cc1ccc(NC(=O)c2cc(N3C(=O)C=CC3=O)ccc2N2CCOCC2)cc1 | ? | 10.0% | 0.0% | 28.2µM* | 2.99µM* | -2.1% | 10µM* | 11.2µM*
CCN(CC)S(=O)(=O)c1ccc(S(=O)(=O)NCc2cccs2)cc1 | -7.0% | -13.4% | / | -16.6% | -8.1% | 7.5% | / | /
CCCCOc1ccc(C(=O)Nc2ccc3c(c2)CCCN3C(=O)c2cccs2)cc1 | / | 9.3% | 6.2% | 3.9% | / | / | / | /
O=c1cc(C(F)(F)F)[nH]c(=S)n1-c1ccccc1 | -3.5% | -0.6% | / | -28.1% | ? | 0.2% | 14.1µM* | 11.2µM*
Cc1ccc(NCc2ccc(O)c3ncccc23)c(F)c1 | / | ? | 0.9% | / | / | / | / | /
Clc1cccc(Cc2c(-c3ccco3)nc3ccc(Br)cn23)c1 | / | / | / | / | 10.6µM* | / | ? | ?
Cc1cc(C)cc(C(=O)OCC(=O)Nc2cccc(S(=O)(=O)NC3=NCCCCC3)c2)c1 | 1.2% | 0.1% | -2.8% | -18.8% | -7.2% | 0.3% | / | /
CC1(C)CC(=O)C(C=NCCN2CCNCC2)=C(O)C1 | -0.6% | -7.3% | 7.6% | 4.6% | -3.5% | 5.6% | / | /
O=C1C(=Cc2cccc(O)c2O)SC(=S)N1CCCN1CCOCC1 | / | / | / | / | 5.32µM* | / | 4.47µM* | 2.24µM*
CC(=O)Nc1ccc(S(=O)(=O)NNc2cccc(C)c2)cc1 | ? | -1.0% | / | 79.4µM* | 11.9µM* | -12.9% | ? | 17.8µM*
O=C(CC1N=C2c3ccccc3N=C(SCc3ccccc3F)N2C1=O)NCc1ccc2c(c1)OCO2 (stereo not drawn) | / | 21.7% | 1.5% | 13.1% | / | / | / | /
SMILES | Tb PFK inh | Pin1 inhibitor | TDP1 inh | VDR inh | PLK1 PBD inh | S-ASM inh | TbPYK inh | TbPYK ADP-Glo
Cc1ccnc2nc(C(=O)OCC(=O)c3ccc(NC(=O)CC(C)C)cc3)nn12 | 6.5% | 38.5% | -3.5% | 17.2% | 0.7% | 0.0% | / | /
Cc1cc(=O)c2c(o1)C(=O)c1occc1C2=O | / | / | / | ? | ? | -0.6% | 2.51µM* | ?
Cc1cccc(OCC(=O)NC(=S)NNC(=O)c2ccncc2)c1 | -3.6% | -1.0% | 1.5% | 70.8µM* | 5.32µM* | 4.9% | 3.55µM* | 5.62µM*
CCOC(=O)c1cc(-c2ccccc2)nn1Cc1cc(CC)no1 | -18.9% | -9.3% | / | -5.8% | -10.5% | -7.2% | / | /
COC1=C(OC)C(=O)C(Sc2ccc3ccccc3c2)=CC1=O | / | -8.2% | / | 8.91µM* | 0.752µM* | -5.9% | 0.355µM* | 2.24µM*
O=C(C1CCCN(S(=O)(=O)c2cccc3nsnc23)C1)N1CCN(c2ccccc2)CC1 (stereo not drawn) | / | 12.5% | 4.7% | -2.9% | / | / | / | /
Cc1ccsc1CN(C(=O)c1ccc(OCC(C)C)cc1)C1CCS(=O)(=O)C1 (stereo not drawn) | / | 0.4% | 4.9% | 4.1% | / | / | / | /
Cc1ccc2cccc(NC(=O)c3ccc(-c4cccc(Cl)c4Cl)o3)c2n1 | / | 0.7% | 0.6% | -1.6% | / | / | / | /
CC(=O)Nc1ncnc2c1c(-c1ccc(Cl)cc1)nn2C(C)(C)C | -6.0% | 0.4% | -2.5% | -31.0% | -6.3% | 0.3% | / | /
CCc1ccc(CNC(=O)c2ccc(-n3c(C)cc4c3CCC(C)C4)cc2)cc1 (stereo not drawn) | / | 6.7% | 9.9% | 8.8% | / | / | / | /

From PubChem
